Experimental data from PubChem BioAssay (NCATS).
Inconclusive results are not listed. Active and inactive are the calls of the source. The call rests on the fitted dose curve; in most records, active means well fitted curve in the direction sought with a large enough effect; inconclusive means small, poorly fitted or top-dose-only effect, or another doubt; inactive means no such curve, though single readings can be large; an effect the other way counts as inactive or inconclusive.

These compounds were tested on Zika virus NS2B-NS3 protease (unlinked) (assay: Optimization of GU AMC qHTS for Zika virus inhibitors: Unlinked NS2B-NS3 protease assay (AID 1347151; further: nearly all actives have a fitted effect of over 80% in size; further: potency means the concentration at half of the fitted maximal effect;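 on activity change, negative = inhibition: 0% = no-inhibitor control and -100% = no-enzyme control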)). Conditions: recombinant ZIKV NS2B-NS3 protease, fluorogenic AMC substrate; series mostly up to 52.5 µM; activity change, negative = inhibition: at the top concentration.
In short: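 Noncovalent complex of NS2B hydrophilic domain and NS3 protease domain, 25 nM final, in 10 mM Tris-HCl pH 8.0, 0.01% Tween 20. AMC fluorescence change over 15 min at room temperature was fitted to a 4-parameter Hill equation.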

Structure (SMILES) | activity change, negative = inhibition | Potency
O=C(Nc1ccc2[nH]ncc2c1)C1CCC1 | -3.5% (inactive) | –
C#C[C@]1(O)CC[C@H]2[C@@H]3CCC4=Cc5oncc5CC4(C)[C@H]3CCC21C (stereo partly drawn) | -2.09% (inactive) | –
CN1C2CC(OC(=O)[C@H](CO)c3ccccc3)CC1C1OC12 (stereo partly drawn) | -0.583% (inactive) | –
CN(C)CCC(c1ccc(Cl)cc1)c1ccccn1 (stereo not drawn) | 11.8% (inactive) | –
N#C/C(=C\c1ccc(-c2cc(Cl)ccc2Cl)o1)C(=O)Nc1cccc2ncccc12 | – | 26.7 µM (active)
CC1(C)CCC=[N+]1[O-] | 4.49% (inactive) | –
c1ccc(-c2ccccn2)nc1 | 3.52% (inactive) | –
O=C(Nc1ccc2c(c1)CCN(Cc1ncn[nH]1)C2)c1ccccc1-c1ccc(C(F)(F)F)cc1 | 2.55% (inactive) | –
c1cnc2c(c1)ccc1cccnc12 | 0.268% (inactive) | –
CN1C2CCC1CC(OC(=O)C(O)c1ccccc1)C2 (stereo not drawn) | 0.319% (inactive) | –
O=C(O)CCCC[C@@H]1CCSS1 | 4.15% (inactive) | –
O=C(O)CC1CCCc2ccccc2C1O (stereo not drawn) | -0.468% (inactive) | –
CN(CCCOc1ccc(Cc2ccccc2)cc1)CCC(=O)O | 11.2% (inactive) | –
Cn1c(=O)c2[nH]c(-c3ccccc3)nc2n(C)c1=O | – | 4.74 µM (active)
NS(=O)(=O)C#Cc1ccccc1 | 1.64% (inactive) | –
COc1cccc(OC)c1OCCNCC1COc2ccccc2O1 (stereo not drawn) | 2.13% (inactive) | –
CCOC(=O)N1CCN(/[N+]([O-])=N/Oc2ccc([N+](=O)[O-])cc2[N+](=O)[O-])CC1 | -11.7% (inactive) | –
NS(=O)(=O)c1ccc(-n2nc(C(F)(F)F)cc2-c2ccc(Cl)cc2)cc1 | -12.9% (inactive) | –
COc1cc(C(O)CO)ccc1OS(=O)(=O)O (stereo not drawn) | 3.46% (inactive) | –
Cc1cc(NC2CCCCC2)nc(-n2nc(C)cc2C)n1 | -9.89% (inactive) | –

Each compound was assayed on Zika virus NS2B-NS3 protease (assay: Primary screen GU AMC qHTS for Zika virus inhibitors (AID 1347154;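 further: 0% = no-inhibitor control and -100% = no-enzyme control; nearly all actives have a fitted effect of over 70% in size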)). Conditions: Zika NS2B-NS3 unlinked protease, AMC fluorogenic substrate; series mostly up to 54.1 µM; activity change, negative = inhibition: at the top concentration.
In short: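 Unlinked Zika NS2B hydrophilic domain/NS3 protease domain noncovalent complex (25 nM final) in 10 mM Tris-HCl pH 8.0, 0.01% Tween 20, with AMC peptide substrate. Fluorescence (ex 340, em 450 nm) change over 15 min, room temperature; percent inhibition fitted to 4-parameter Hill equation.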

Structure (SMILES) | activity change, negative = inhibition | Potency
O=c1[nH]c2cc(C(F)(F)F)ccc2n1-c1cc(C(F)(F)F)ccc1O | -11.3% (inactive) | –
O=[N+]([O-])c1ccc2c(c1)S(=O)(=O)C=C2 | 11.9% (inactive) | –
CCCCCCCC/C=C\CCCCCCCC(=O)NCCO | – | inactive
Cn1cc(C2=C(c3ccc(Cl)cc3Cl)C(=O)NC2=O)c2ccccc21 | 12.9% (inactive) | –
N[C@H](CCCP(=O)(O)O)C(=O)O | – | inactive
CN1[C@@H](CC(=O)c2ccccc2)CCC[C@H]1C[C@H](O)c1ccccc1 | -5.94% (inactive) | –
O=C(Nc1cccc(C(=O)Nc2ccc(S(=O)(=O)O)c3cc(S(=O)(=O)O)cc(S(=O)(=O)O)c23)c1)Nc1cccc(C(=O)Nc2ccc(S(=O)(=O)O)c3cc(S(=O)(=O)O)cc(S(=O)(=O)O)c23)c1 | -20.3% (inactive) | –
Cc1ccc(S(=O)(=O)/C=C/C#N)cc1 | 8.59% (inactive) | –
Cc1ccc(O)c(N=Nc2ccccc2)n1 | – | inactive
C=CCc1cccc(/C=N/NC(=O)CN2CCN(Cc3ccccc3)CC2)c1O | 28.5% (inactive) | –
NS(=O)(=O)C#Cc1ccccc1 | 0.77% (inactive) | –
COc1cccc(OC)c1OCCNCC1COc2ccccc2O1 (stereo not drawn) | 4.29% (inactive) | –
CC12C(=O)OC(=O)C1(C)C1CCC2O1 (stereo not drawn) | 38.3% [at 104 µM] (inactive) | –
CC(C)(C=O)Cc1cc(C(C)(C)C)c(O)c(C(C)(C)C)c1 | -1.71% (inactive) | –

The compounds below were run on Zika virus NS2B-NS3 protease (unlinked complex) (assay: Primary screen GU Rhodamine qHTS for Zika virus inhibitors: Unlinked NS2B-NS3 protease assay (AID 1347159; further: on the % scale 0 is the no-effect control and ±100 the full control effect; nearly all actives have a fitted effect of over 60% in size)). Conditions: Recombinant ZIKV NS2B-NS3 protease, Rhodamine110 substrate fluorescence; series mostly up to 107 µM; activity change, negative = inhibition: at the top concentration.
In short: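 Noncovalent NS2B hydrophilic domain/NS3 protease complex (25 nM final) in 10 mM Tris-HCl pH 8.0, 0.01% Tween 20, preincubated 15 min with compounds (up to 114 microM), then 1.5 microM Rhodamine110 substrate. Fluorescence change over 15 min fitted to 4-parameter Hill.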

Structure (SMILES) | activity change, negative = inhibition
O=C(Nc1ccc2[nH]ncc2c1)C1CCC1 | 0% (inactive)
O=C(Nc1ccc2c(c1)CCN(Cc1ncn[nH]1)C2)c1ccccc1-c1ccc(C(F)(F)F)cc1 | 0% (inactive)
CCN(CC)CCCCNc1ncc2cc(-c3c(Cl)cccc3Cl)c(NC(=O)NC(C)(C)C)nc2n1 | 54.1% (inactive)
CS(=O)(=O)c1ccc(-n2nc(C(F)(F)F)cc2-c2ccc(F)cc2)cc1 | 81.9% (inactive)
CN(CCCOc1ccc(Cc2ccccc2)cc1)CCC(=O)O | 28.9% (inactive)

These compounds were tested on Zika virus NS2B-NS3 protease (linked construct) (assay: Primary screen NINDS Rhodamine qHTS for Zika virus inhibitors (AID 1347160; further: nearly all actives have a fitted effect of over 55% in size; further: potency means the concentration at half of the fitted maximal effect; on activity change, negative = inhibition: on the % scale 0 is the no-effect control and ±100 the full control effect)). Conditions: purified NS2B-NS3 protease, Rhodamine110 substrate fluorescence; series mostly up to 57.1 µM; activity change, negative = inhibition: at the top concentration; outcome: at the top concentration.
In short: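 Purified NS2B-NS3 protease with the NS2B hydrophilic domain joined by a flexible linker (25 nM) in 10 mM Tris-HCl pH 8.0, 0.01% Tween 20, preincubated 15 min at RT with compound; Rhodamine110 peptide substrate 1.5 µM; fluorescence change over 15 min; 4-parameter Hill fit.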

Structure (SMILES) | outcome | Potency | activity change, negative = inhibition
O=C(Nc1ccc2[nH]ncc2c1)C1CCC1 | inactive | – | –
O=c1cc(-c2ccccc2)oc2c(O)c(O)ccc12 | – | 6.97 µM (active) | –
O=C(Nc1ccc2c(c1)CCN(Cc1ncn[nH]1)C2)c1ccccc1-c1ccc(C(F)(F)F)cc1 | – | – | -3.52% (inactive)
CCN(CC)CCCCNc1ncc2cc(-c3c(Cl)cccc3Cl)c(NC(=O)NC(C)(C)C)nc2n1 | – | – | 88% (inactive)
CS(=O)(=O)c1ccc(-n2nc(C(F)(F)F)cc2-c2ccc(F)cc2)cc1 | – | – | 14% (inactive)
CN(CCCOc1ccc(Cc2ccccc2)cc1)CCC(=O)O | inactive; activator | – | –
NS(=O)(=O)c1ccc(-n2nc(C(F)(F)F)cc2-c2ccc(Cl)cc2)cc1 | – | – | 7.83% (inactive)

These compounds were tested against Lysine-specific demethylase 5B (Homo sapiens) (UniProt Q9UGL1) (assay: Optimization screen for KDM5B Histone Demethylases FDH coupled qHTS against the LOPAC library (AID 1347166; further: 0% is about no effect)). Conditions: KDM5B demethylation, FDH-coupled NADH fluorescence (FDH is formaldehyde dehydrogenase); series mostly up to 57.5 µM; activity, negative = inhibition: at the top concentration.
In short: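 KDM5BDeltaAP (200nM final) preincubated 10 min with compound, then 12.5uM H3K4Me3, 25uM a-ketoglutarate, ascorbate, Fe(II), NAD+ and FDH added; 50mM HEPES pH 7.5, 0.01% Tween-20. NADH fluorescence (340/450 nm) change over 30 min, room temperature.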

Sequence of Lysine-specific demethylase 5B (Homo sapiens) (Q9UGL1 whole entry, looked up): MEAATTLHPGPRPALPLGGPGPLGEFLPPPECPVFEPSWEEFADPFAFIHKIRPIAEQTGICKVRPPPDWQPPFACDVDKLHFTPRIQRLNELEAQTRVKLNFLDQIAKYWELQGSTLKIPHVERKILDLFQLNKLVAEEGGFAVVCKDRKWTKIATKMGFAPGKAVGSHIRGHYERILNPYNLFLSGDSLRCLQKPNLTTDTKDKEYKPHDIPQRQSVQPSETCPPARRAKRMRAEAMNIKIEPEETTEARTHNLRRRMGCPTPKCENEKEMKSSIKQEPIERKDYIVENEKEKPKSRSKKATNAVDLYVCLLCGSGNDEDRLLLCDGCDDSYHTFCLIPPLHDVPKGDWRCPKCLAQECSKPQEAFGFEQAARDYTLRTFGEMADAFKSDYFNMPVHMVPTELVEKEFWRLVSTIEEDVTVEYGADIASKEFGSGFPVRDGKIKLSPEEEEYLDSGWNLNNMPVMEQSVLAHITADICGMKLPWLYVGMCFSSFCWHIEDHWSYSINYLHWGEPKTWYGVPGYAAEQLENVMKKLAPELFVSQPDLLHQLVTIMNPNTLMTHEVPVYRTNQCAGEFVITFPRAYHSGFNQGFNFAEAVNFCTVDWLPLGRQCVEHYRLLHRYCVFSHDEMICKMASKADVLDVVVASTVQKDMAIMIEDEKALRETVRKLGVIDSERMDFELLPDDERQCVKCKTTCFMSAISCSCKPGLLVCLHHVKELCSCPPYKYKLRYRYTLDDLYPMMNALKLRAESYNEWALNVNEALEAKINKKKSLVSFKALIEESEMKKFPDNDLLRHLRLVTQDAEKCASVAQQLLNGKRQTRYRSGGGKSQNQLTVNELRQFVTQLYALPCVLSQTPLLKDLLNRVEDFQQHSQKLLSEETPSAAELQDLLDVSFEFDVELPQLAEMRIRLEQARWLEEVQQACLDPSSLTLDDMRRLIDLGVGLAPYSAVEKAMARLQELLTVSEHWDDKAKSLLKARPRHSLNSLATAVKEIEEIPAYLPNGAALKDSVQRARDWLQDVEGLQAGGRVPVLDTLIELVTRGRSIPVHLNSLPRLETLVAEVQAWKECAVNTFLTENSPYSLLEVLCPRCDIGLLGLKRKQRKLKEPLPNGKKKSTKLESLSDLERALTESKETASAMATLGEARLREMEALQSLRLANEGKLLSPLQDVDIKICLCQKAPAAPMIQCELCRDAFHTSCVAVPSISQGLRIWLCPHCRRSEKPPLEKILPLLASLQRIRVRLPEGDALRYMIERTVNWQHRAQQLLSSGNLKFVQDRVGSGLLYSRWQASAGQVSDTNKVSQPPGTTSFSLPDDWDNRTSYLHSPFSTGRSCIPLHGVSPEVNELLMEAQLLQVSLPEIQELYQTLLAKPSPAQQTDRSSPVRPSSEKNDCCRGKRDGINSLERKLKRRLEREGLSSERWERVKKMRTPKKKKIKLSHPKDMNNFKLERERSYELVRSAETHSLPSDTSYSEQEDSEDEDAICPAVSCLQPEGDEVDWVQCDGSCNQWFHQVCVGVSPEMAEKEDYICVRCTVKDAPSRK

Structure (SMILES) | activity, negative = inhibition
O=c1[nH]c2cc(C(F)(F)F)ccc2n1-c1cc(C(F)(F)F)ccc1O | -12.6% (inactive)
Cn1cc(C2=C(c3ccc(Cl)cc3Cl)C(=O)NC2=O)c2ccccc21 | -17.3% (inactive)
C#C[C@]1(O)CC[C@H]2[C@@H]3CCC4=Cc5oncc5CC4(C)[C@H]3CCC21C (stereo partly drawn) | -2.3% (inactive)
CN1[C@@H](CC(=O)c2ccccc2)CCC[C@H]1C[C@H](O)c1ccccc1 | -3.01% (inactive)
CN1C2CC(OC(=O)[C@H](CO)c3ccccc3)CC1C1OC12 (stereo partly drawn) | -1.91% (inactive)
CN(C)CCC(c1ccc(Cl)cc1)c1ccccn1 (stereo not drawn) | -2.75% (inactive)
O=C(Nc1cccc(C(=O)Nc2ccc(S(=O)(=O)O)c3cc(S(=O)(=O)O)cc(S(=O)(=O)O)c23)c1)Nc1cccc(C(=O)Nc2ccc(S(=O)(=O)O)c3cc(S(=O)(=O)O)cc(S(=O)(=O)O)c23)c1 | -15.4% (inactive)
N#C/C(=C\c1ccc(-c2cc(Cl)ccc2Cl)o1)C(=O)Nc1cccc2ncccc12 | -29.1% (inactive)
CC1(C)CCC=[N+]1[O-] | 0.777% (inactive)
c1ccc(-c2ccccn2)nc1 | -8.26% (inactive)
c1cnc2c(c1)ccc1cccnc12 | -3.77% (inactive)
CN1C2CCC1CC(OC(=O)C(O)c1ccccc1)C2 (stereo not drawn) | -1.25% (inactive)
Cc1ccc(O)c(N=Nc2ccccc2)n1 | -14.6% (inactive)
O=C(O)CCCC[C@@H]1CCSS1 | 7.34% (inactive)
O=C(O)CC1CCCc2ccccc2C1O (stereo not drawn) | -7.02% (inactive)
NS(=O)(=O)C#Cc1ccccc1 | -3.67% (inactive)
COc1cccc(OC)c1OCCNCC1COc2ccccc2O1 (stereo not drawn) | -1.6% (inactive)
CCOC(=O)N1CCN(/[N+]([O-])=N/Oc2ccc([N+](=O)[O-])cc2[N+](=O)[O-])CC1 | -4.55% (inactive)
CC12C(=O)OC(=O)C1(C)C1CCC2O1 (stereo not drawn) | 3.5% (inactive)
CC(C)(C=O)Cc1cc(C(C)(C)C)c(O)c(C(C)(C)C)c1 | 0.359% (inactive)
COc1cc(C(O)CO)ccc1OS(=O)(=O)O (stereo not drawn) | -8.86% (inactive)
Cc1cc(NC2CCCCC2)nc(-n2nc(C)cc2C)n1 | -2.98% (inactive)
